Test in all cases: NCI-60 one-dose screen, 48 h (100 = growth as untreated, 0 = no growth, -100 = all killed)
The test system of assay [1] is NCI-H226 lung. The conditions noted are these: 10 µM.
For assay [2], the system named is NCI-H322M lung. The conditions noted are these: 10 µM.
The subject of assay [3] is HOP-62 NSCLC. The conditions noted are these: 10 µM.
The subject of assay [4] is NCI-H460 lung. To be noted: 10 µM.
Assay [5] deals with NCI-H522 lung. To be noted: 10 µM.
In assay [6] the test system is COLO 205 colon. To be noted: 10 µM.
In assay [7] the test system is DU-145 prostate. To be noted: 10 µM.
The subject of assay [8] is K-562 leukemia. The conditions noted are these: 10 µM.
Assay [9] deals with SF-539 CNS. To be noted: 10 µM.
The test system of assay [10] is M14 melanoma. The conditions noted are these: 10 µM.
The subject of assay [11] is HCT-15 colon. To be noted: 10 µM.
The test system of assay [12] is HT29 colon. To be noted: 10 µM.
Assay [13] relates to SNB-75 CNS. To be noted: 10 µM.
Assay [14] deals with SNB-19 CNS. The conditions noted are these: 10 µM.
Assay [15] relates to LOX IMVI melanoma. The conditions noted are these: 10 µM.
In assay [16] the test system is MOLT-4 leukemia. The conditions noted are these: 10 µM.
In assay [17] the test system is SR leukemia. The conditions noted are these: 10 µM.
The subject of assay [18] is RPMI-8226 leukemia. To be noted: 10 µM.
In assay [19] the test system is SK-OV-3 ovarian. The conditions noted are these: 10 µM.
Assay [20] deals with MDA-MB-468 breast. The conditions noted are these: 10 µM unless noted.

The panel holds about 83,000 compounds, 20% with a hit somewhere; the sample as a whole holds those more often.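 Activity criterion: percent growth below 10, measured after cells in 96-well plates were exposed to a single compound concentration for 48 hours.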 A number with no mark means an inactive call. The source made the active and inactive calls.

This passage reports growth results from PubChem BioAssay (NCI).

As for `Fc1ccc(-c2csc(Nc3cccc(Nc4nc(-c5ccc(F)cc5)cs4)c3)n2)cc1`, the growth in assay [1] was 51.5%; in [2] it was 60.1%; in assay [3] it was 72.7%; in assay [4], 40.4%; in assay [5], 6.23% (active); in [6], 75.7%. The growth in [7] was 67.7%; in assay [8], 36%; in assay [9] it was 70.9%; in assay [10], 66.8%; in assay [11], 52.5%; in assay [12] it was 62.3%. Further, the growth in [13] was 95.2%; in [14], 70.2%; in assay [15], 39.3%; in [16] it was 46.4%; in assay [17], 51.4%; in assay [18] it was 49.5%. The figures for the growth in [19] and in assay [20] were 86.8% and 38.6%, respectively.
With `CC1(C)CC[C@]2(C(=O)O)CC[C@]3(C)C(=CCC4[C@@]5(C)C[C@@H](O)[C@@H]6OC(c7cccc(F)c7)OC[C@@]6(C)C5CC[C@]43C)C2C1` (stereo not given in full), the growth is 39.9% in assay [1]; 34.2% in assay [2]; 49.5% in [3]; 27.6% in [4]; 8.76% (active) in assay [5]; 15.2% in assay [6]. Moreover, the growth in assay [7] is 36.7%; in [8] it was 21.1%; in [9], 70.2%; in assay [10], 46%; in assay [11] it was 23%; in assay [12], 28.1%. Besides, the growth in assay [13] is 81.6%; in assay [14], 45.7%; in [15] it was 27.6%; in assay [16] it was 18.5%; in [17], 22.4%; in assay [18], 21.1%. In addition, the growth was 82.7% in assay [19] and 23.5% in assay [20].
`C#C[C@]1(O)CC[C@H]2[C@@H]3CC=C4c5sc(Nc6ccc(N(C)C)cc6)nc5CC[C@]4(C)[C@H]3CC[C@@]21C`: the growth in assay [1] was -43.2% (active); in assay [2], 42.5%; in assay [3], 10.7%; in [4], 7.37% (active); in assay [5] it was -57.1% (active); in [6], -28.6% (active). The growth in assay [7] is -8.05% (active); in [8], 4% (active); in assay [9], -75.7% (active); in assay [10], -12.3% (active); in assay [11], -37.5% (active); in [12] it was -53.5% (active). Also, the growth is 33.8% in assay [13]; 18.1% in assay [14]; -80.3% (active) in assay [15]; -6.03% (active) in [16]; 9.05% (active) in assay [17]; -42% (active) in assay [18]. For the same compound, the figures for the growth in assay [19] and in assay [20] were -39.5% (active) and -56.3% (active), respectively.
`O=C(c1ccc(Cl)cc1)C(c1c[nH]c2ccccc12)c1c[nH]c2ccccc12`: the growth was -50.8% (active) in assay [1]; 38.1% in assay [2]; 16% in assay [3]; -53.5% (active) in assay [4]; -82.6% (active) in assay [5]; -87.9% (active) in assay [6]. The growth in assay [7] was -91.7% (active); in [8], 0.546% (active); in assay [9], -94.2% (active); in [10], -71% (active); in assay [11] it was -63.9% (active); in assay [12], -71.1% (active). Further, the growth is 31.9% in assay [13]; 22.4% in assay [14]; -85.1% (active) in [15]; -1.68% (active) in assay [16]; -12.2% (active) in assay [17]; -27.9% (active) in assay [18]. The growth was 57.2% in assay [19] and -71.1% (active) in [20].
With `O=C1S/C(=C\c2ccc([N+](=O)[O-])cc2)C(=O)N1CCN1CCCCC1`, the growth in [1] was 105%; in assay [2], 107%; in assay [3], 112%; in [4] it was 115%; in [5] it was 99.7%; in assay [6], 113%. Besides, the growth was 119% in assay [7]; 98.1% in [8]; 112% in assay [9]; 98.6% in assay [10]; 92.6% in [11]; 121% in assay [12]. The growth in assay [13] was 104%; in assay [14], 98.6%; in [15], 98.6%; in assay [16], 101%; in [17] it was 111%; in assay [18], 106%. Besides, the growth in assay [19] was 102%; in assay [20], 99.5%.
Consider `Cn1cc(-c2cc(N)n3nc(-c4cn(C)c5ccccc45)cc3n2)c2cc(F)ccc21`, for which the growth in [1] was -39.8% (active); in assay [2], -19.1% (active); in [3], -64.6% (active); in assay [4], -61.6% (active); in [5], -66.3% (active); in assay [6], -82.3% (active). Further, the growth was -2.27% (active) in assay [7]; 0.146% (active) in assay [8]; -81.6% (active) in assay [9]; -83.6% (active) in [10]; -80.2% (active) in [11]; -72.2% (active) in [12]. Also, the growth is -67% (active) in assay [13]; -6.35% (active) in assay [14]; -86.2% (active) in assay [15]; -14.4% (active) in [16]; 9.63% (active) in assay [17]; -13.3% (active) in [18]. Further, the growth was -77.7% (active) in assay [19] and -36.3% (active) in [20].
Turning to `COC(=O)CNC(=O)COc1c(OC)c(OC)cc2oc(-c3cccc(C(=O)Nc4ccc(Cl)cc4)c3)cc(=O)c12`, the growth in [1] was -51.4% (active); in assay [2], 76.6%; in assay [3], -34.4% (active); in assay [4] it was 12.6%; in [5], 64.9%; in assay [6], 31%. For the same compound, the growth is 33.6% in assay [7]; 50% in assay [8]; 16% in assay [9]; 7.29% (active) in assay [10]; 67.7% in assay [11]; 58.4% in assay [12]. The growth was 85.1% in assay [13]; 25.9% in [14]; -33.2% (active) in [15]; 88.6% in assay [16]; 61.2% in [17]; 53.7% in [18]. Further, the growth is 82.2% in assay [19] and 94.6% in assay [20].
Take `COc1ccccc1-n1cc(C#N)c(N)c1C(=O)c1ccc(Cl)cc1Cl`: the growth in [1] is 34.5%; in assay [2] it was 48%; in assay [3], 38.2%; in assay [4], 12.5%; in [5], -55.6% (active); in assay [6] it was 19.6%. For the same compound, the growth was 35.4% in assay [7]; 12.5% in [8]; -0.792% (active) in assay [9]; 20.4% in assay [10]; 24.4% in assay [11]; -14.7% (active) in assay [12]. Also, the growth in assay [13] is -22.8% (active); in assay [14] it was 30.1%; in assay [15], 39.5%; in assay [16], 20.3%; in assay [17], 11.5%; in assay [18], 14.7%. The growth in assay [19] was 14.9%; in assay [20] it was 15.8%.
